GPR151 activ = activators of human GPR151 | Q8TDV0 | PathHunter beta-arrestin GPR151 cells, luminescence | activation, % at 11.2 µM | 1% of 650,000 active; in the data active = activation above about 4.9%;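 also: 0% = median of compound wells and 100% = cells with positive control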
Target sequence (Q8TDV0 whole entry, looked up): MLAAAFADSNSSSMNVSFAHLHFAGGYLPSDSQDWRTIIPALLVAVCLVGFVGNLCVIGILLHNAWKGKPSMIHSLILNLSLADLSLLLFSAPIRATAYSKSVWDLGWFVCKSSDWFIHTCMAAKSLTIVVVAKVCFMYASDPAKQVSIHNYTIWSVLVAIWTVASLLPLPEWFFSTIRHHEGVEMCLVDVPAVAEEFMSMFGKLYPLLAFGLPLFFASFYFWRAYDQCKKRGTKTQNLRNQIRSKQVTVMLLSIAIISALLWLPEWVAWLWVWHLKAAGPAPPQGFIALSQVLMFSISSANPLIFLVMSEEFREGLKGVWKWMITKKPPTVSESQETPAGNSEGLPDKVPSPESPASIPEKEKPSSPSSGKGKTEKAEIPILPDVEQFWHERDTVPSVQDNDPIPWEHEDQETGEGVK
MITF primary = blocks human microphthalmia-associated transcription factor; 0.91% of 650,000 active; AID 1259374; inhibition, % at 2.6 µM; O75030; AlphaScreen MITF homodimerization, bead proximity signal; in the data active = inhibition above about 50%;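 also: 0% = vehicle wells with protein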
TEAD-YAP inh = TEAD-YAP interaction inhibition; HEK-TIYL cells, TEAD-Gal4/YAP UAS-luciferase luminescence; AID 1259422; 1.4% of 640,000 active; inhibition, % at 9.12 µM; in the data active = inhibition above about 32%;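 also: 0% = median of test compound wells and 100% = reference inhibitor wells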
FBW7 act = activators of human E3 ligase FBW7; 0.13% of 650,000 active; AID 1259310; normalized activity (activation), % at 26.1 µM; AlphaScreen FBW7–phospho-cyclin E peptide binding, activator screen; in the data active = normalized activity above about 1.9%;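 also: purified mutant Fbw7 with reduced substrate affinity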
Active calls of the source: *. An excerpt weighted towards active compounds, which were near 3.4% of everything screened.

How did CC(C)n1cnc2c(NC3CCN(Cc4ccccc4)CC3)nc(NCc3cccnc3)nc21 do in these assays?
GPR151 activ: -2; MITF primary: 16; TEAD-YAP inh: 76*; FBW7 act: 0

How did CC(=O)c1c(C)[nH]c(C(=O)N2CCN(c3cccc(Cl)c3)CC2)c1C do in these assays?
GPR151 activ: 1; MITF primary: 8; TEAD-YAP inh: 52*; FBW7 act: 0

Results for COc1ccc(CN2CCOCC2)cc1OC ?
GPR151 activ: 0; MITF primary: 11; TEAD-YAP inh: -7; FBW7 act: 0

How did CNC(=O)c1ccccc1Nc1cc(NC(=O)Cc2ccc(OC)cc2)ncc1C(F)(F)F do in these assays?
GPR151 activ: 2; MITF primary: 4; TEAD-YAP inh: 84*; FBW7 act: 0

How did CC1=NN(c2cccc(C(=O)O)c2)C(=O)/C1=C\c1cc2c(cc1Cl)OCO2 do in these assays?
GPR151 activ: 0; MITF primary: 61*; TEAD-YAP inh: 0; FBW7 act: -1

How did CNC(=O)CSc1nnc(COc2ccccc2OC)n1C do in these assays?
GPR151 activ: 0; MITF primary: -8; TEAD-YAP inh: 2; FBW7 act: 0

How did CN1CCN(CCCNc2nc(=S)[nH]c3ccccc23)CC1 do in these assays?
GPR151 activ: 0; MITF primary: -9; TEAD-YAP inh: -5; FBW7 act: 0

What do the screens show for `Cc1ncn(-c2ccc(Nc3nccc(-c4cc(F)cc(-c5cn[nH]c5C)c4)n3)cc2)n1`?
GPR151 activ: 2; MITF primary: 6; TEAD-YAP inh: 37*; FBW7 act: 0

What do the screens show for `Oc1ccc(/C=N/Nc2nnc3c(n2)[nH]c2ccccc23)c(O)c1`?
GPR151 activ: 0; MITF primary: 19; TEAD-YAP inh: 56*; FBW7 act: -1

Results for COc1ccc(C2Oc3ccccc3C3=C2C(c2cccs2)n2ncnc2N3)cc1 (stereo not drawn) ?
GPR151 activ: 2; MITF primary: 2; TEAD-YAP inh: 38*; FBW7 act: 0

What do the screens show for `CCN(CC)CCCNC(=O)C1CCN(c2nc3ccccc3n3cccc23)CC1`?
GPR151 activ: 0; MITF primary: -5; TEAD-YAP inh: -10; FBW7 act: 0

How did N#C/C(=C/Nc1cccc(C(F)(F)F)c1)c1nc(-c2ccc([N+](=O)[O-])cc2)cs1 do in these assays?
GPR151 activ: 0; MITF primary: -10; TEAD-YAP inh: -3; FBW7 act: 0

How did Cc1oc(-c2ccccc2Cl)nc1CSCC(=O)NC1CCCC1 do in these assays?
GPR151 activ: 2; MITF primary: 6; TEAD-YAP inh: -4; FBW7 act: 0

Results for CCOC(=O)c1c(C)[nH]c(C(=O)C(C)Nc2ccccc2OCC)c1C (stereo not drawn) ?
GPR151 activ: 0; MITF primary: 5; TEAD-YAP inh: -3; FBW7 act: 0

How did COc1ccccc1NC(=O)CN1CCN(c2nccn2-c2ccc(C)cc2)CC1 do in these assays?
GPR151 activ: -1; MITF primary: 12; TEAD-YAP inh: -2; FBW7 act: 0

Results for CCN(CC)C(=O)C1CCCN(c2nc(N)c3ncn(-c4ccccc4)c3n2)C1 (stereo not drawn) ?
GPR151 activ: -2; MITF primary: -13; TEAD-YAP inh: 46*; FBW7 act: 0

Results for Cc1nnc(SC(C)C(=O)Nc2ccc3nc(SCC(=O)N4CCc5ccccc54)sc3c2)s1 (stereo not drawn) ?
GPR151 activ: -1; MITF primary: -4; TEAD-YAP inh: 35*; FBW7 act: 0

Results for COc1nc(NCCCN2CCCC2=O)nc(-c2ccc(C(=O)N3CCN(C)CC3)cc2)n1 ?
GPR151 activ: 3; MITF primary: 2; TEAD-YAP inh: 4; FBW7 act: 0

What do the screens show for `COc1ccc(/C=N/NC(=O)c2cc(C)[nH]n2)c(OC)c1`?
GPR151 activ: -2; MITF primary: 21; TEAD-YAP inh: -13; FBW7 act: 2.3*

Results for COc1ccc(C)cc1-n1c(C)cn2c3c(=O)n(C)c(=O)n(C)c3nc12 ?
GPR151 activ: 1; MITF primary: 8; TEAD-YAP inh: 45*; FBW7 act: 0

How did COc1cc(C(C)=O)ccc1OCC(=O)Nc1nccs1 do in these assays?
GPR151 activ: -6; MITF primary: 8; TEAD-YAP inh: 56*; FBW7 act: 0

Results for CCCCC[C@H](O)/C=C/[C@@H]1[C@H](CCCCCCC(=O)O)[C@@H](O)C[C@H]1O ?
GPR151 activ: -1; MITF primary: 4

How did CCCCOc1ccccc1NC(=O)Cn1c(-c2nonc2N)nc2ccccc21 do in these assays?
GPR151 activ: -1; MITF primary: -5; TEAD-YAP inh: 54*; FBW7 act: 0

Results for CC(C)(C)c1ccc(S(=O)(=O)N2CC(O)CC2C(=O)O)cc1 (stereo not drawn) ?
GPR151 activ: 0; MITF primary: 20; TEAD-YAP inh: -1; FBW7 act: 1

How did Cc1nc2ccccn2c1-c1csc(N)n1 do in these assays?
GPR151 activ: -1; MITF primary: 8; TEAD-YAP inh: 44*; FBW7 act: 0

What do the screens show for `Cc1cccc(CN2CCC(N3CCC(C(=O)N(C)C(C)C)CC3)CC2)n1`?
GPR151 activ: -1; MITF primary: 16; TEAD-YAP inh: -11; FBW7 act: 0

Results for COC(=O)c1c(NC(=O)c2ccco2)sc(C(=O)Nc2ccccc2)c1C ?
GPR151 activ: 2; MITF primary: 8; TEAD-YAP inh: -2; FBW7 act: 1

Results for Cc1cc(C=O)c(C)n1-c1ccc(C(=O)O)c(Cl)c1 ?
GPR151 activ: 0; MITF primary: 70*; TEAD-YAP inh: 10; FBW7 act: 0

How did Cc1ccccc1-c1ccc(N2CCN(C(=O)C3CCN(S(C)(=O)=O)CC3)CC2)nn1 do in these assays?
GPR151 activ: 1; MITF primary: -10; TEAD-YAP inh: -18; FBW7 act: 0

How did CCCc1ccc(Oc2cn[nH]c2-c2ccc(O)cc2O)cc1 do in these assays?
GPR151 activ: 0; MITF primary: 3; TEAD-YAP inh: 65*; FBW7 act: 0

Results for CCOc1ccc(N(C(C)C(=O)Nc2ccccc2OC)S(C)(=O)=O)cc1 (stereo not drawn) ?
GPR151 activ: -1; MITF primary: 1; TEAD-YAP inh: 17; FBW7 act: 0

How did COc1ccccc1-c1ccc(=O)n(CC(=O)Nc2ccc(C(=O)N3CCCC3)cc2)n1 do in these assays?
GPR151 activ: -1; MITF primary: 4; TEAD-YAP inh: -3; FBW7 act: 4.1*

Results for COc1cc(NC(=O)COc2cc(C)c(Cl)c(C)c2)ccc1NC(=O)c1cc2ccccc2o1 ?
GPR151 activ: -1; MITF primary: -10; TEAD-YAP inh: -9; FBW7 act: 0

Results for COc1ccccc1C(=O)Nc1cccc(N2CCC(NCCc3cccs3)CC2)c1 ?
GPR151 activ: -1; MITF primary: 20; TEAD-YAP inh: 51*; FBW7 act: 0

Results for CC(C)N(CCNc1nc(Nc2ccnn2C)nc2c1ncn2-c1ccsc1)C(C)C ?
GPR151 activ: 3; MITF primary: 3; TEAD-YAP inh: 35*; FBW7 act: 0

What do the screens show for `CCOC(=O)C1=C(C)NC(=S)NC1C1CC=CCC1` (stereo not drawn)?
GPR151 activ: 0; MITF primary: 4; TEAD-YAP inh: 3; FBW7 act: 0

Results for O=C(O)c1ccc(-c2nc(-c3ccccc3)c(-c3ccc(C(=O)c4ccccc4)cc3)[nH]2)cc1 ?
GPR151 activ: 0; MITF primary: 5; TEAD-YAP inh: 1; FBW7 act: 0

How did COCCNC(=O)[C@@H]1C[C@@H](NC2CCCCCC2)CN1C1Cc2ccccc2C1 do in these assays?
GPR151 activ: 0; MITF primary: 4; TEAD-YAP inh: 9; FBW7 act: 0

Screening data from PubChem.
